Test results: PubChem BioAssay AID1159580 (chemical genetic matrix, 2015)
In all, about 5,500 compounds went through this assay and about 2,000 (36%) were called active. Inconclusive results (about 18%) are left out. No stated cut-off is given here; in the data, active means normalized growth mostly below about 0.91 (no sharp cut-off); inconclusive means no clear call, values can overlap the other calls; inactive means mostly above about 0.92. The list shows a part of the results.

Assay: chemical genetic growth profiling, strain panel (AID 1159580);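 further: tested at 20 µM; growth read once vehicle control cultures reached saturation at 30 °C; 1 = growth at the plate median or of vehicle wells; lower values mean less growth of the strain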
Conditions: S. cerevisiae deletion strains, growth OD

Measured: normalized growth

COc1cc(O)c2c(=O)c(O)c(-c3ccc(O)c(O)c3)oc2c1
active: locus YAL021C, strain ccr4, hits give low values 0.466 | locus YAL026C, strain drs2, hits give low values 0.678 | locus YAL030W, strain snc1, hits give low values 0.886 | locus YBL061C, strain skt5, hits give low values 0.794 | locus YBR009C, strain hhf1, hits give low values 0.773 | locus YBR023C, strain chs3, hits give low values 0.693 | locus YBR231C, strain swc5, hits give low values 0.72 | locus YBR279W, strain paf1, hits give low values 0.829 | locus YCL011C, strain gbp2, hits give low values 0.803 | locus YCL016C, strain dcc1, hits give low values 0.865 | locus YCL069W, strain vba3, hits give low values 0.846 | locus YCR088W, strain abp1, hits give low values 0.912 | locus YDR069C, strain doa4, hits give low values 0.467 | locus YDR137W, strain rgp1, hits give low values 0.659 | locus YDR297W, strain sur2, hits give low values 0.787 | locus YDR334W, strain swr1, hits give low values 0.755 | locus YDR335W, strain msn5, hits give low values 0.761 | locus YEL003W, strain gim4, hits give low values 0.795 | locus YEL037C, strain rad23, hits give low values 0.823 | locus YEL061C, strain CIN8 (second series), hits give low values 0.907 | locus YER015W, strain faa2, hits give low values 0.66 | locus YER016W, strain bim1, hits give low values 0.895 | locus YER111C, strain swi4, hits give low values 0.793 | locus YER155C, strain BEM2 (second series), hits give low values 0.789 | locus YFR010W, strain ubp6, hits give low values 0.736 | locus YGL173C, strain kem1, hits give low values 0.657 | locus YGL253W, strain hxk2, hits give low values 0.693 | locus YHR013C, strain ard1, hits give low values 0.808 | locus YHR027C, strain rpn1, hits give low values 0.549 | locus YHR129C, strain ARP1, hits give low values 0.875 | locus YHR142W, strain chs7, hits give low values 0.622 | locus YJL092W, strain hpr5, hits give low values 0.885 | locus YJL095W, strain BCK1 (second series), hits give low values 0.746 | locus YJL129C, strain trk1, hits give low values 0.867 | locus YJL164C, strain tpk1, hits give low values 0.723 | locus YJL166W, strain qcr8, hits give low values 0.819 | locus YJL187C, strain SWE1 (second series), hits give low values 0.776
inactive: locus YAL013W, strain DEP1, hits give low values 0.998 | locus YBR021W, strain FUR4, hits give low values 1.01 | locus YBR171W, strain sec66, hits give low values 0.932 | locus YBR229C, strain ROT2, hits give low values 0.987 | locus YCL029C, strain bik1, hits give low values 1.01 | locus YDL005C, strain med2, hits give low values 1 | locus YDL035C, strain GPR1, hits give low values 0.931 | locus YDL040C, strain nat1, hits give low values 0.988 | locus YDL074C, strain BRE1, hits give low values 0.822 | locus YDL101C, strain DUN1, hits give low values 0.911 | locus YDL185W, strain tfp1, hits give low values 0.995 | locus YDL192W, strain arf1, hits give low values 0.986 | locus YDR001C, strain nth1, hits give low values 0.954 | locus YDR101C, strain arx1, hits give low values 0.992 | locus YDR159W, strain sac3, hits give low values 0.891 | locus YDR162C, strain NBP2, hits give low values 0.948 | locus YDR195W, strain ref2 1.02 | locus YDR318W, strain mcm21, hits give low values 0.986 | locus YDR388W, hits give low values 1.01 | locus YDR392W, strain spt3, hits give low values 0.838 | locus YDR502C, strain sam2, hits give low values 0.981 | locus YEL061C, strain CIN8, hits give low values 0.966 | locus YER110C, hits give low values 1.03 | locus YER155C, strain BEM2, hits give low values 1.01 | locus YER167W, strain BCK2, hits give low values 1.02 | locus YGL078C, strain dbp3, hits give low values 1.01 | locus YGL086W, strain mad1, hits give low values 0.933 | locus YGL167C, strain pmr1, hits give low values 0.949 | locus YGL227W, strain vid30, hits give low values 1.01 | locus YGL240W, strain doc1, hits give low values 0.961 | locus YGL248W, strain PDE1, hits give low values 0.915 | locus YGR135W, strain pre9, hits give low values 0.984 | locus YGR252W, strain gcn5, hits give low values 1.03 | locus YHR030C, strain SLT2, hits give low values 0.971 | locus YHR079C, strain IRE1 (second series), hits give low values 1.02 | locus YHR094C, strain hxt1, hits give low values 1.02 | locus YHR200W, strain rpn10, hits give low values 0.997 | locus YIL066C, strain RNR3, hits give low values 0.974 | locus YIL073C, strain SPO22, hits give low values 0.925 | locus YIL125W, strain kgd1, hits give low values 0.981 | locus YIR030C, strain dcg1, hits give low values 1.01 | locus YJL095W, strain BCK1, hits give low values 0.822 | locus YJL115W, strain asf1, hits give low values 0.968 | locus YJL134W, strain LCB3, hits give low values 0.986 | locus YJL154C, strain vps35, hits give low values 0.957 | locus YJL168C, strain set2, hits give low values 1.03 | locus YJR043C, strain POL32, hits give low values 0.896
